Some test systems named below: DU-145 prostate; K-562 leukemia; MALME-3M melanoma; MDA-MB-231 breast; RXF 393 renal; SF-268 CNS; SF-295 CNS; SF-539 CNS; UACC-257 melanoma; M14 melanoma.
Common to all, as to experiment: NCI-60 one-dose screen, 48 h (100 = growth as untreated, 0 = no growth, -100 = all killed)
Common to all, as to conditions: 10 µM unless noted

Each structure is given as a SMILES string. Compounds without any hit were thinned out: in the full panel of roughly 83,000, 20% have a hit.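 The test compound was applied at a single concentration to cells in 96-well plates for 48 hours, and percent growth was recorded.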 A number with no mark means an inactive call. Activity calls are given as the source filed them. How the source made its calls: active means growth percent below 10; inactive means the rest.

On to `CC1(C)N=C(N)N=C(N)N1c1cccc(OCCOc2cccc([N+](=O)[O-])c2)c1`, for which the growth in the test with DU-145 prostate is 45.1%; with K-562 leukemia it was 17.9%; with MALME-3M melanoma it was 48.2%; with MDA-MB-231 breast, 65%; in the test on RXF 393 renal, 73.2%; in the test with SF-268 CNS it was 22.9%. The growth with SF-295 CNS was 68.1%; in the test on SF-539 CNS it was 26.1%; in the test on UACC-257 melanoma, 48.3%; with M14 melanoma, 64.1%.
With `O=c1onc(-c2ccccc2)c2ccccc12`, the growth in the test with DU-145 prostate was 113%; in the test on K-562 leukemia, 105%; in the test with MALME-3M melanoma, 121%; with MDA-MB-231 breast, 97%; with RXF 393 renal, 90.5%; in the test on SF-268 CNS it was 113%. The growth is 101% in the test with SF-295 CNS, 122% in the test on SF-539 CNS, 120% with UACC-257 melanoma and 118% in the test with M14 melanoma.
For the compound `COC1(OC)C2(Cl)C=C(c3ccccc3)C1(Cl)C(Cl)=C2Cl` (stereo not given), the growth in the test with DU-145 prostate is 113%; with K-562 leukemia, 88.8%; in the test with MALME-3M melanoma, 97.9%; with MDA-MB-231 breast, 110%; in the test with RXF 393 renal, 104%; in the test on SF-268 CNS, 101%. Also, the growth in the test on SF-295 CNS is 93.9%; in the test with SF-539 CNS it was 91.5%; with UACC-257 melanoma, 90.1%; with M14 melanoma, 97.2%.
`CCCCCCCCCCCCSC1=CC(=O)C=CC1=O`: the growth is 111% in the test on DU-145 prostate; 75% with K-562 leukemia; 102% in the test with MALME-3M melanoma; 97.2% in the test on MDA-MB-231 breast; 78% in the test on RXF 393 renal; 44.6% in the test on SF-268 CNS. For the same compound, the growth was 51.8% in the test on SF-295 CNS, 27.7% in the test on SF-539 CNS, 73.2% in the test with UACC-257 melanoma and 89.5% in the test with M14 melanoma.
With `O=C(N/N=C/c1ccc(F)cc1)c1[nH]c2ccc(I)cc2c1-c1ccccc1`, the growth was 15.7% in the test with DU-145 prostate; 75.4% in the test with K-562 leukemia; 71.5% in the test on MALME-3M melanoma; 16.5% in the test with MDA-MB-231 breast; 39.6% in the test with RXF 393 renal; 34.6% in the test with SF-268 CNS. Further, the growth in the test on SF-295 CNS is 22.1%; with SF-539 CNS it was -18.1% (active); in the test on UACC-257 melanoma, 93.3%; in the test on M14 melanoma, 28.4%.
Take `O=C(CCc1nnc2sc(/C=C\c3ccccc3)nn12)c1nc2ccccc2[nH]1`: the growth was 98% with DU-145 prostate; 2.17% (active) in the test on K-562 leukemia; 93.8% in the test on MALME-3M melanoma; 83% with MDA-MB-231 breast; 108% in the test with RXF 393 renal; 107% in the test on SF-268 CNS. Besides, the growth is 83.8% in the test on SF-295 CNS, 65.9% in the test with SF-539 CNS, 94.9% in the test on UACC-257 melanoma and 90.7% with M14 melanoma.
With `Nc1nc(-c2ccnc(Cl)c2)nn1-c1nc2ccccc2s1`, the growth in the test with DU-145 prostate is 115%; in the test with K-562 leukemia it was 112%; in the test with MALME-3M melanoma it was 97.3%; in the test on MDA-MB-231 breast, 89.5%; in the test on RXF 393 renal, 108%; in the test with SF-268 CNS it was 100%. For the same compound, the growth in the test with SF-295 CNS was 101%; in the test with SF-539 CNS, 98.5%; with UACC-257 melanoma, 113%; with M14 melanoma it was 101%.
With `Cn1c(=O)c2c(-c3ccccc3F)n(-c3ccc4c(c3)OCO4)cc2n(C)c1=O`, the growth in the test on DU-145 prostate is 110%; with K-562 leukemia, 78.7%; in the test on MALME-3M melanoma, 141%; in the test on MDA-MB-231 breast, 77.1%; in the test with RXF 393 renal it was 83.3%; in the test on SF-268 CNS, 97.4%. Further, the growth with SF-295 CNS was 87.9%; in the test on SF-539 CNS, 92.7%; with UACC-257 melanoma, 117%; in the test with M14 melanoma, 117%.
As to `Cc1c(C(=O)Nc2nc(-c3ccccc3)cs2)nnn1-c1ccccc1Br`, the growth in the test with DU-145 prostate was 51.8% [50 µM]; with K-562 leukemia, 20.3% [50 µM]; in the test with MALME-3M melanoma, 17.5% [50 µM]; in the test with MDA-MB-231 breast it was 44% [50 µM]; with RXF 393 renal, 76.4% [50 µM]; with SF-268 CNS, 61.5% [50 µM]. Moreover, the growth in the test on SF-295 CNS was 31.2% [50 µM]; in the test on SF-539 CNS, 63.8% [50 µM]; in the test on UACC-257 melanoma, 13.2% [50 µM]; with M14 melanoma it was 43.1% [50 µM].
On to `COc1ccc(Sc2ccc3[nH]c(=O)nc(N)c3c2)cc1`, for which the growth with DU-145 prostate is 108%; with K-562 leukemia, 100%; in the test with MALME-3M melanoma, 102%; in the test on MDA-MB-231 breast, 91.5%; with RXF 393 renal, 101%; in the test with SF-268 CNS it was 107%. Moreover, the growth with SF-295 CNS is 106%; with SF-539 CNS it was 105%; in the test on UACC-257 melanoma, 92%; with M14 melanoma it was 105%.
With `CCCCCCCC/C=C\CCCCCCCCOc1cccc(CC(=O)NCC[N+]2(C)CCOCC2)c1`, the growth with DU-145 prostate was 93.6%; in the test on K-562 leukemia it was 73.4%; in the test on MALME-3M melanoma it was 93.3%; in the test with MDA-MB-231 breast, 87.2%; with RXF 393 renal it was 6.07% (active); in the test with SF-268 CNS it was 70.2%. For the same compound, the growth with SF-295 CNS was 89.1%; in the test on SF-539 CNS it was 96.2%; with UACC-257 melanoma it was 93.6%; with M14 melanoma, 87%.
Regarding `Clc1ccc(C2=NN(c3ccccc3)[C@H](c3cn(-c4ccccc4)nc3-c3ccccc3)C2)cc1`, the growth in the test on DU-145 prostate is 119%; in the test with K-562 leukemia, 111%; with MALME-3M melanoma, 103%; in the test with MDA-MB-231 breast, 96.6%; in the test on RXF 393 renal it was 106%; in the test on SF-268 CNS it was 109%. In addition, the growth was 108% in the test with SF-295 CNS, 107% with SF-539 CNS, 92.2% in the test with UACC-257 melanoma and 109% in the test with M14 melanoma.
On to `Cc1ccccc1-n1nnc(C(=O)Nc2ccc(-c3ccccc3)cn2)c1C`, for which the growth in the test with DU-145 prostate is 54.3% [50 µM]; in the test on K-562 leukemia, 26.5% [50 µM]; with MALME-3M melanoma, 39.6% [50 µM]; in the test with MDA-MB-231 breast it was 63.1% [50 µM]; in the test on RXF 393 renal, 74.7% [50 µM]; in the test with SF-268 CNS it was 68.7% [50 µM]. For the same compound, the growth with SF-295 CNS was 38.9% [50 µM]; in the test on SF-539 CNS, 72.3% [50 µM]; in the test with UACC-257 melanoma, 25.5% [50 µM]; with M14 melanoma, 41.8% [50 µM].

Values taken from PubChem BioAssay (NCI).
